# Assay results as given in the supplement of paper PMC4022240.
# ± gives the standard deviation.
# T1: HaloTag-ATRX ADD domain (163-292)
# T1 chain: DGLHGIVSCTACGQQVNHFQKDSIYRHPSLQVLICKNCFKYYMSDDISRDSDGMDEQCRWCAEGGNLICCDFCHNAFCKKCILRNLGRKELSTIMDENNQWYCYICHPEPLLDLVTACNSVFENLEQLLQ
# Columns and labels:
# Assay in all cases: peptide microarray binding signal (635 nm), min-max normalized on array (fraction of array maximum); higher = stronger binding
# Settings in all cases: peptide region: H3 1-13
# [1] = target: T1, HaloTag-ATRX ADD domain (163-292)
# In short: (§1)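 Arrays carried histone 13-mer peptide–cellulose conjugates printed in triplicate on nitrocellulose alongside a Cy3 tracer. After overnight blocking at 4°C, they were incubated for 1 h at 4°C with biotin-labelled HaloTag reader fusions (10 nM to 1 μM) plus streptavidin-Alexa Fluor 647, or with rabbit histone antibodies (1:10,000 to 1:2,000) plus anti-rabbit Alexa 647. Scanning on an Axon GenePix 4000B used 635 nm for signal and 532 nm for misprints. The binding signal reported is each triplicate's mean spot intensity after per-library min-max scaling.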
# [2] = target: HaloTag-ING2 PHD (mouse Ing2 200-280)
# In short: as §1
# [3] = target: anti-H3K4me3 antibody ab8580
# In short: as §1
# [4] = target: anti-H3K9me3 antibody ab8898
# In short: as §1
# [5] = peptide modifications: H3R8me2s H3K9ac, binder concentration: 1:2,000 dilution
# [6] = peptide modifications: H3R8me2s H3K9me2, binder concentration: 1:2,000 dilution
# [7] = peptide modifications: H3R8me2s H3K9me2, binder concentration: 1:10,000 dilution
# [8] = peptide modifications: H3R8me2s, binder concentration: 1:2,000 dilution
# [9] = peptide modifications: H3R8me2s, binder concentration: 1:10,000 dilution
# [10] = peptide modifications: H3R8me2a H3K9me3, binder concentration: 1:2,000 dilution
# [11] = peptide modifications: H3R8me2a H3K9me3, binder concentration: 1:10,000 dilution
# [12] = peptide modifications: H3R8me2a, binder concentration: 1:2,000 dilution
# [13] = peptide modifications: H3R8me2a, binder concentration: 1:10,000 dilution
# [14] = peptide modifications: H3R8me2s H3K9me1, binder concentration: 1:2,000 dilution
# [15] = peptide modifications: H3R8me2s H3K9me1, binder concentration: 1:10,000 dilution
# [16] = peptide modifications: H3R8me2s H3K9me3, binder concentration: 1:2,000 dilution
# [17] = peptide modifications: H3R8me2s H3K9me3, binder concentration: 1:10,000 dilution
# [18] = peptide modifications: H3T3ph H3K4me1, binder concentration: 1:2,000 dilution
# [19] = peptide modifications: H3T3ph H3K4me1, binder concentration: 1:10,000 dilution
# [20] = peptide modifications: H3T3ph H3K4ac, binder concentration: 1:2,000 dilution
# [21] = peptide modifications: H3T3ph H3K4ac, binder concentration: 1:10,000 dilution
# [22] = peptide modifications: H3S10ph, binder concentration: 1:2,000 dilution
# [23] = peptide modifications: H3S10ph, binder concentration: 1:10,000 dilution
binder,measurement,setting,value
ARTKQTARKSTGG [H3 1-13 A R T K Q T A Rme2s Kac S T G G],peptide microarray binding signal,"[1]; peptide modifications: H3R8me2s H3K9ac, binder concentration: 500 nM",0.0059 ± 0.0002
same,peptide microarray binding signal,"[2]; peptide modifications: H3R8me2s H3K9ac, binder concentration: 100 nM",0.00574 ± 0.00031
same,peptide microarray binding signal,[3]; [5],0.00142 ± 6.5e-05
same,peptide microarray binding signal,[4]; [5],0.00243 ± 0.00046
ARTKQTARKSTGG [H3 1-13 A R T K Q T A Rme2s Kme2 S T G G],peptide microarray binding signal,"[1]; peptide modifications: H3R8me2s H3K9me2, binder concentration: 50 nM",0.0108 ± 0.00034
same,peptide microarray binding signal,"[1]; peptide modifications: H3R8me2s H3K9me2, binder concentration: 500 nM",0.0202 ± 0.00096
same,peptide microarray binding signal,"[2]; peptide modifications: H3R8me2s H3K9me2, binder concentration: 10 nM",0.0292 ± 0.0027
same,peptide microarray binding signal,"[2]; peptide modifications: H3R8me2s H3K9me2, binder concentration: 100 nM",0.049 ± 0.0084
same,peptide microarray binding signal,[3]; [6],0.00447 ± 0.00012
same,peptide microarray binding signal,[3]; [7],0.00451 ± 0.00027
same,peptide microarray binding signal,[4]; [6],0.00805 ± 0.0035
same,peptide microarray binding signal,[4]; [7],0.0049 ± 0.00019
ARTKQTARKSTGG [H3 1-13 A R T K Q T A Rme2s K S T G G],peptide microarray binding signal,"[1]; peptide modifications: H3R8me2s, binder concentration: 50 nM",0.007899 ± 6.4e-05
same,peptide microarray binding signal,"[1]; peptide modifications: H3R8me2s, binder concentration: 500 nM",0.0258 ± 0.00046
same,peptide microarray binding signal,"[2]; peptide modifications: H3R8me2s, binder concentration: 10 nM",0.0129 ± 0.00049
same,peptide microarray binding signal,"[2]; peptide modifications: H3R8me2s, binder concentration: 100 nM",0.0364 ± 0.027
same,peptide microarray binding signal,[3]; [8],0.00759 ± 0.0043
same,peptide microarray binding signal,[3]; [9],0.00302 ± 0.00087
same,peptide microarray binding signal,[4]; [8],0.0037 ± 0.00057
same,peptide microarray binding signal,[4]; [9],0.00254 ± 0.00038
ARTKQTARKSTGG [H3 1-13 A R T K Q T A Rme2a Kme3 S T G G],peptide microarray binding signal,"[1]; peptide modifications: H3R8me2a H3K9me3, binder concentration: 50 nM",0.955 ± 0.067
same,peptide microarray binding signal,"[1]; peptide modifications: H3R8me2a H3K9me3, binder concentration: 500 nM",0.905 ± 0.038
same,peptide microarray binding signal,"[2]; peptide modifications: H3R8me2a H3K9me3, binder concentration: 10 nM",0.126 ± 0.042
same,peptide microarray binding signal,"[2]; peptide modifications: H3R8me2a H3K9me3, binder concentration: 100 nM",0.201 ± 0.059
same,peptide microarray binding signal,[3]; [10],0.0701 ± 0.02
same,peptide microarray binding signal,[3]; [11],0.0416 ± 0.019
same,peptide microarray binding signal,[4]; [10],0.458 ± 0.13
same,peptide microarray binding signal,[4]; [11],0.309 ± 0.082
ARTKQTARKSTGG [H3 1-13 A R T K Q T A Rme2a K S T G G],peptide microarray binding signal,"[1]; peptide modifications: H3R8me2a, binder concentration: 50 nM",0.00959 ± 0.00045
same,peptide microarray binding signal,"[1]; peptide modifications: H3R8me2a, binder concentration: 500 nM",0.0248 ± 0.0019
same,peptide microarray binding signal,"[2]; peptide modifications: H3R8me2a, binder concentration: 10 nM",0.00812 ± 0.00091
same,peptide microarray binding signal,"[2]; peptide modifications: H3R8me2a, binder concentration: 100 nM",0.0181 ± 0.0056
same,peptide microarray binding signal,[3]; [12],0.00191 ± 0.00018
same,peptide microarray binding signal,[3]; [13],0.000799 ± 2.2e-05
same,peptide microarray binding signal,[4]; [12],0.000951 ± 7e-05
same,peptide microarray binding signal,[4]; [13],0.000634 ± 1.2e-05
ARTKQTARKSTGG [H3 1-13 A R T K Q T A Rme2s Kme S T G G],peptide microarray binding signal,"[1]; peptide modifications: H3R8me2s H3K9me1, binder concentration: 50 nM",0.0145 ± 0.00064
same,peptide microarray binding signal,"[1]; peptide modifications: H3R8me2s H3K9me1, binder concentration: 500 nM",0.0339 ± 0.0019
same,peptide microarray binding signal,"[2]; peptide modifications: H3R8me2s H3K9me1, binder concentration: 10 nM",0.0365 ± 0.0046
same,peptide microarray binding signal,"[2]; peptide modifications: H3R8me2s H3K9me1, binder concentration: 100 nM",0.0547 ± 0.007
same,peptide microarray binding signal,[3]; [14],0.0103 ± 0.0015
same,peptide microarray binding signal,[3]; [15],0.0069 ± 0.0003
same,peptide microarray binding signal,[4]; [14],0.00578 ± 0.0013
same,peptide microarray binding signal,[4]; [15],0.00588 ± 0.00043
ARTKQTARKSTGG [H3 1-13 A R T K Q T A Rme2s Kme3 S T G G],peptide microarray binding signal,"[1]; peptide modifications: H3R8me2s H3K9me3, binder concentration: 50 nM",0.0211 ± 0.0011
same,peptide microarray binding signal,"[1]; peptide modifications: H3R8me2s H3K9me3, binder concentration: 500 nM",0.0455 ± 0.0027
same,peptide microarray binding signal,"[2]; peptide modifications: H3R8me2s H3K9me3, binder concentration: 10 nM",0.0394 ± 0.0041
same,peptide microarray binding signal,"[2]; peptide modifications: H3R8me2s H3K9me3, binder concentration: 100 nM",0.0568 ± 0.0048
same,peptide microarray binding signal,[3]; [16],0.0739 ± 0.0089
same,peptide microarray binding signal,[3]; [17],0.0587 ± 0.011
same,peptide microarray binding signal,[4]; [16],0.468 ± 0.023
same,peptide microarray binding signal,[4]; [17],0.396 ± 0.02
ARTKQTARKSTGG [H3 1-13 A R Tph Kme Q T A R K S T G G],peptide microarray binding signal,"[1]; peptide modifications: H3T3ph H3K4me1, binder concentration: 50 nM",0.00492 ± 0.00024
same,peptide microarray binding signal,"[1]; peptide modifications: H3T3ph H3K4me1, binder concentration: 500 nM",0.0238 ± 0.013
same,peptide microarray binding signal,"[2]; peptide modifications: H3T3ph H3K4me1, binder concentration: 10 nM",0.00376 ± 0.00014
same,peptide microarray binding signal,"[2]; peptide modifications: H3T3ph H3K4me1, binder concentration: 100 nM",0.021 ± 0.002
same,peptide microarray binding signal,[3]; [18],0.021 ± 0.0064
same,peptide microarray binding signal,[3]; [19],0.00765 ± 0.0012
same,peptide microarray binding signal,[4]; [18],0.00298 ± 0.00034
same,peptide microarray binding signal,[4]; [19],0.0015 ± 5.1e-05
ARTKQTARKSTGG [H3 1-13 A R Tph Kac Q T A R K S T G G],peptide microarray binding signal,"[1]; peptide modifications: H3T3ph H3K4ac, binder concentration: 50 nM",0.00699 ± 0.00027
same,peptide microarray binding signal,"[1]; peptide modifications: H3T3ph H3K4ac, binder concentration: 500 nM",0.0189 ± 0.0052
same,peptide microarray binding signal,"[2]; peptide modifications: H3T3ph H3K4ac, binder concentration: 10 nM",0.01 ± 0.0027
same,peptide microarray binding signal,"[2]; peptide modifications: H3T3ph H3K4ac, binder concentration: 100 nM",0.024 ± 0.0049
same,peptide microarray binding signal,[3]; [20],0.00177 ± 0.0002
same,peptide microarray binding signal,[3]; [21],0.00325 ± 0.0004
same,peptide microarray binding signal,[4]; [20],0.00104 ± 0.00017
same,peptide microarray binding signal,[4]; [21],0.00156 ± 0.00017
ARTKQTARKSTGG [H3 1-13 A R T K Q T A R K Sph T G G],peptide microarray binding signal,"[1]; peptide modifications: H3S10ph, binder concentration: 50 nM",0.00508 ± 8.1e-05
same,peptide microarray binding signal,"[1]; peptide modifications: H3S10ph, binder concentration: 500 nM",0.013 ± 0.00036
same,peptide microarray binding signal,"[2]; peptide modifications: H3S10ph, binder concentration: 10 nM",0.00233 ± 2.7e-05
same,peptide microarray binding signal,"[2]; peptide modifications: H3S10ph, binder concentration: 100 nM",0.0243 ± 0.00098
same,peptide microarray binding signal,[3]; [22],0.000321 ± 3.3e-06
same,peptide microarray binding signal,[3]; [23],0.000514 ± 5.5e-06
same,peptide microarray binding signal,[4]; [22],0.000362 ± 1.3e-05
same,peptide microarray binding signal,[4]; [23],0.000288
